# Compounds with a hit are over-represented: about 2.6% of the library has one in this group of screens.
# TROY signal inh – TROY signaling inhibition | Q293 LMP1-TROYcd NF-kB luciferase reporter, 4 h | AID 1347056 | inhibition, % at 10 µM | 360,000 compounds, 0.98% hits;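 active = compounds whose plate-normalised and pattern-corrected inhibition of the luciferase reporter signal at the single screening dose is 50% or more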
# KKLEB cytotox – counter-screen for CF NF-kB inhibitors: cytotoxicity; KKLEB CF airway cells viability, ATPlite luminescence, overnight; stronger effect = lower value; cells stimulated with P. aeruginosa culture filtrate; 360,000 compounds, 0.36% hits; activity change (cytotoxicity), % at 5 µM;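 active = corrected activity change at or below -50% at 5 µM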
# EWS-Fli inh – blocks EWS/Fli oncoprotein-driven transcription; A673 NR0B1-luciferase reporter, viability-normalised; inhibition, % at 12.6 µM; 350,000 compounds, 0.67% hits; AID 651661;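 active = mean inhibition of at least 50% after viability correction, with every replicate also passing that limit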;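 note: firefly luciferase signal divided by Alamar Blue viability fluorescence both relative to DMSO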
# LGR2 antag – inhibitors of bursicon-induced Drosophila LGR2 receptor cAMP signaling; HEK293 LGR2, CRE-luciferase, bursicon-stimulated, 4 h; inhibition, % at 9.99 µM; 380,000 compounds, 0.35% hits;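 active = drop in luminescence signal, shown as inhibition above about 50% in the replicate tests, limit read from the data, passing the limit was not always enough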;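 note: agonist challenge used bursicon conditioned medium at about half maximal strength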
# TWEAK-Fn14 inh – TWEAK-Fn14 signaling inhibition; 360,000 compounds, 2% hits; TWEAK-stimulated Fn14 reporter cells, luciferase luminescence, 8 h; inhibition, % at 10 µM; AID 1159606; in the data active = inhibition above about 50%
# CF NFkB inh – cystic fibrosis NF-kB activation inhibition; KKLEB NF-kB-GFP reporter, PAF-induced, GFP fluorescence overnight; inhibition, % at 5 µM; 360,000 compounds, 0.86% hits; AID 588850;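 active = at least 50% inhibition at 5 µM, scaled per plate between neutral and stimulator controls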;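 note: PAF is a Pseudomonas aeruginosa culture filtrate used as stimulus; plate controls were PAF-stimulated DMSO wells for no effect and unstimulated DMSO wells for full effect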
# Starred values were filed as active, the others as inactive; nt = no result shown.
SMILES,TROY signal inh,KKLEB cytotox,EWS-Fli inh,LGR2 antag,TWEAK-Fn14 inh,CF NFkB inh
COc1ccc(C(=O)/C=C/Nc2ccccn2)c(OC)c1,-75.7,-0.8,-95.3,-64.8,-4.1,7.9
Cc1noc(C)c1NC(=O)Nc1ccc2c(c1)C(=O)N([C@H](C)CO)C[C@H](C)[C@@H](CN(C)C(=O)Nc1ccc3c(c1)OCO3)OCCCC[C@H](C)O2,nt,nt,-2.7,3.4,nt,nt
CC(C)CC#Cc1ccc([C@@H]2[C@H](CO)N3C(=O)CN(C(=O)Cc4cccnc4)C[C@@H]23)cc1,nt,nt,1.7,4.5,nt,nt
Cn1c(SSc2ccc(-c3cccnc3)n2C)ccc1-c1cccnc1,49.5,-15.8,15.1,-7.5,69.2*,46.1
CC(/C=C1\SC(=S)N(CCCC(=O)Nc2ccc(C(=O)O)cc2)C1=O)=C\c1ccccc1,-3.0,28.7,nt,-5.9,50.0*,-14.9
C=CCNC(=S)N/N=C(\C)c1ccccn1,-42.5,-19.3,nt,nt,108.4*,19.5
CC(=O)N(C)C[C@@H]1Oc2cc(-c3ccccc3)ccc2S(=O)(=O)N([C@H](C)CO)C[C@H]1C,nt,nt,2.4,13.3,nt,nt
CN(CC(O)COc1ccccc1F)C1CCCCC1 (stereo unspecified),-3.0,-10.6,10.1,-1.3,1.5,0.0
C[C@H](CO)N1C[C@H](C)[C@H](CN(C)S(=O)(=O)c2ccccc2F)Oc2cc(C#Cc3cccc(F)c3)ccc2S1(=O)=O,nt,nt,-0.8,-0.4,nt,nt
Cc1c(C(=O)N2CCN(c3ccccc3)CC2)sc2ncnc(N3CCN(c4ccccn4)CC3)c12,32.6,-11.1,-2.0,29.6,44.8,-12.6
CC(C)CCNC(=O)CN(C(=O)CCC(=O)Nc1nccs1)c1ccc2c(c1)OCCO2,68.9*,2.3,26.7,6.7,78.3*,4.7
Cc1csc(NC(=O)c2ccc(N3CCCC3=O)cc2)n1,69.7*,0.8,46.9,90.5*,90.3*,19.7
CCN1CCN(Cc2ccc(NC(=O)c3ccc(C)c(NC(=O)c4cccc(-c5cn[nH]c(=O)c5)c4)c3)cc2C(F)(F)F)CC1,-31.5,-5.6,nt,nt,-187.7,71.5*
CCOc1c(Cl)cc(CNc2ccc(N3CCCC3)cc2)cc1OC,-5.1,-9.3,3.1,-6.4,55.5*,19.3
C[C@H](CO)N1C[C@H](C)[C@H](CN(C)S(=O)(=O)c2ccc(Cl)cc2)Oc2ccc(NC(=O)CCC(F)(F)F)cc2CC1=O,nt,nt,59.1*,23.7,nt,nt
COc1ccc(-c2cc(NC=O)c3ncc(-c4cccc(C(C)=O)c4)n3c2)cc1,-6.0,-1.7,7.6,-6.0,20.5,-0.6
C[C@H]1CN([C@@H](C)CO)C(=O)c2cc(NS(=O)(=O)c3ccc(Cl)cc3)ccc2O[C@H]1CN(C)C(=O)Nc1ccc(C(F)(F)F)cc1,nt,nt,4.5,2.7,nt,nt
COc1ccc(/C=C2/SC(=S)N(CCC(=O)O)C2=O)cc1,39.1,-0.5,nt,-55.1,84.9*,10.5
N#C[C@H]1[C@@H](c2ccc(/C=C/c3ccccc3)cc2)[C@@H](CO)N1C(=O)C1CC1,nt,nt,-9.1,-21.0,nt,nt
CNC[C@H]1Oc2c(NC(=O)c3nc4ccccc4s3)cccc2C(=O)N([C@H](C)CO)C[C@@H]1C,nt,nt,58.4*,22.7,nt,nt
O=C(Nc1nccs1)C(c1ccccc1)N1CCCC1 (stereo unspecified),6.7,8.8,-4.9,9.5,86.2*,-14.6
CN1C/C(=C/c2ccncc2)C(=O)/C(=C/c2ccncc2)C1,9.2,7.3,56.2*,1.1,7.9,-2.1
O=C(N/N=C/c1ccc(OC(F)F)cc1)c1cccc(S(=O)(=O)N2CCOCC2)c1,9.8,5.8,-3.7,7.0,70.6*,-16.2
COc1cc(OC)c2c(-c3cccc(-c4ccc(OC)c(OC)c4)c3)cc(=O)oc2c1,15.6,-13.2,52.9*,-17.5,96.8*,48.3
COCC(=O)N(Cc1cc2ccccc2[nH]c1=O)c1ccccc1OC,nt,5.6,nt,nt,79.4*,-9.6
SMILES,TROY signal inh,KKLEB cytotox,EWS-Fli inh,LGR2 antag,TWEAK-Fn14 inh,CF NFkB inh
CCN(C(=O)CSc1nc(C)nc2sc(C)c(C)c12)c1ccc(F)cc1,14.7,-10.6,3.6,nt,-4.5,18.7
C[C@@H](NC(=O)C[C@H]1C[C@@H]2c3cc(NC(=O)NC4CCCC4)ccc3O[C@@H]2[C@@H](CO)O1)c1ccccc1,nt,nt,-4.9,-8.9,nt,nt
CCCNC(=O)N(C)C[C@@H]1Oc2cc(-c3cncnc3)ccc2S(=O)(=O)N([C@@H](C)CO)C[C@@H]1C,nt,nt,2.5,-10.5,nt,nt
COc1ccc2nc(C)cc(N/N=C/c3ccc(F)cc3)c2c1,-70.3,-77.3*,71.0*,69.2*,-347.0,28.4
CC(C)NC(=O)NCC[C@@H]1CC[C@H](NC(=O)Nc2ccccc2)[C@H](CO)O1,nt,nt,-3.4,9.0,nt,nt
CO[C@@H]1CN(C)C(=O)c2ccc(NC(=O)c3ccc(F)cc3)cc2OC[C@H](C)N(C(C)=O)C[C@@H]1C,nt,nt,-11.6,14.7,nt,nt
C[C@H](CO)N1C[C@H](C)[C@H](CN(C)C(=O)Nc2ccc(F)cc2)Oc2ncc(C#CC(C)(C)O)cc2C1=O,nt,nt,1.4,0.4,nt,nt
N=c1oc2ccccc2cc1C(=O)Nc1ccc(F)cc1,-80.6,-28.2,25.9,9.2,61.6*,11.8
COP(C)(=O)c1c(C)nn(-c2ccccc2)c1C (stereo unspecified),nt,16.8,nt,nt,68.6*,-18.4
Cc1cccc(-c2n[nH]c(=S)n2C)c1,-5.5,9.3,15.2,-9.4,-4.5,2.2
COc1ccc(C(=O)Nn2c(SCC(=O)c3ccc(Cl)cc3)nc3ccccc3c2=O)cc1,79.1*,-12.6,nt,nt,91.0*,-9.5
COc1cc(NS(=O)(=O)c2ccc(C)cc2)c2ncccc2c1,27.6,-3.5,nt,nt,107.3*,47.6
COc1ccc(CCN2C(=O)c3ccccc3C2c2nnnn2-c2ccc3c(c2)OCCO3)cc1OC (stereo unspecified),-11.7,nt,9.5,-9.4,11.2,nt
CCC(=O)Nc1cccc(SC)c1,-16.8,-9.1,nt,-20.5,98.7*,-2.6
O=C(NCCc1ccccc1)[C@@H]1[C@@H](CO)[C@@H]2Cn3c(cccc3=O)[C@@H]2N1Cc1ccccc1,nt,nt,1.8,0.6,nt,nt
C[C@@H]1CN([C@@H](C)CO)C(=O)c2cc(NC(=O)NC3CCCCC3)ccc2O[C@H]1CN(C)S(=O)(=O)c1cccs1,nt,nt,-5.8,-6.6,nt,nt
O=C(CCN1C(=O)C2CCCCC2C1=O)Nc1nc2c(F)cc(F)cc2s1 (stereo unspecified),-12.4,-0.1,-57.0,-47.9,1.5,23.7
COc1cccc(NC(=O)N2CCN(c3nc(-c4cccc(OC)c4)cs3)CC2)c1,36.7,6.6,-4.9,-5.1,67.0*,-9.0
CCOCCCNC(=O)/C(C#N)=C/c1cc(OC)c(O)c([N+](=O)[O-])c1,18.9,-27.6,1.2,34.3,34.9,9.9
COc1cc2cnc(CCO[C@H]3CCCCO3)cc2cc1OC,52.1*,-12.7,-14.5,-13.6,31.1,11.1
CCCCCCCC[n+]1cccc2c3ccccc3ccc21,53.7*,-26.6,45.8,35.1,83.2*,38.3
C[C@@H]1CN([C@@H](C)CO)S(=O)(=O)c2ccc(C#CC(C)(C)O)cc2O[C@H]1CN(C)Cc1ccccc1,nt,nt,12.8,4.8,nt,nt

# Source: PubChem (several laboratories)
